Compounds with a hit are over-represented: about 1.3% of the library has one in this group of screens.
LYPLA2 inh – counter-screen for PME1 inhibitors: inhibitors of human LYPLA2; recombinant LYPLA2, FP-Rh probe fluorescence polarization; O95372; 320,000 compounds, 0.38% hits; AID 2177; inhibition, % at 5.9 µM;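 active = inhibition above the screen-wide mean plus 3 SD, limit set per campaign, cut at about 26% in these data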;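 note: 0% = LYPLA2 with DMSO and 100% = wells lacking LYPLA2 enzyme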
PREPL inh – inhibits the human prolyl oligopeptidase-like enzyme. Q4J6C6. recombinant PREPL, fluorescence polarization activity-based probe. inhibition, % at 5.96 µM. 320,000 compounds, 0.68% hits. AID 2751; in the data active = inhibition above about 43%;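 note: 0% = enzyme with DMSO and 100% = wells lacking enzyme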
Target sequence (Q4J6C6 whole entry, looked up): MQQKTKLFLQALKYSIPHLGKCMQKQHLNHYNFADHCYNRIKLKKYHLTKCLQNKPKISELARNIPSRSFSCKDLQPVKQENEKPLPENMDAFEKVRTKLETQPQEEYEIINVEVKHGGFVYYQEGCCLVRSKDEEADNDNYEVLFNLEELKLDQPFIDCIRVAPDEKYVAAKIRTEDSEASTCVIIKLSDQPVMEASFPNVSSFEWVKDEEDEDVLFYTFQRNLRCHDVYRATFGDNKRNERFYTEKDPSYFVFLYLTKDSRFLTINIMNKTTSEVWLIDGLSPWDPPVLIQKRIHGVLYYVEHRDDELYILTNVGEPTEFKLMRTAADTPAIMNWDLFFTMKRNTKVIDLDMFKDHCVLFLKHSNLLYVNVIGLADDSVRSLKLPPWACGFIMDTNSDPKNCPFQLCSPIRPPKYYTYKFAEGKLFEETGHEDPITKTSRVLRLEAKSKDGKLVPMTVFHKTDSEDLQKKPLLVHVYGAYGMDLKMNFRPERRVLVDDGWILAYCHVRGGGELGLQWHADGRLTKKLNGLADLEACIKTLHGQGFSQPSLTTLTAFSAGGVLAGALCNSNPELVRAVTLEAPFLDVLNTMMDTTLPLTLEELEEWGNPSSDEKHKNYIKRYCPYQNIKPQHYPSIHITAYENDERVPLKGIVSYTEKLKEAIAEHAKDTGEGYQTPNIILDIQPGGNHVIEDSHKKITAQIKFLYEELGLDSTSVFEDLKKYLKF
Fam108B counter – Fam108B inhibition, counter-screen for RBBP9 inhibitors; 300,000 compounds, 0.33% hits; inhibition, % at 9.51 µM; recombinant Fam108B, FP-Rh probe fluorescence polarization;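 active = inhibition above the screen mean inhibition plus 3 SD, computed separately per campaign, cut at about 18% in these data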;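 note: inhibitors lower polarization as less probe binds the enzyme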
LYPLA1 inh – LYPLA1 (human) inhibition in PME1 counter-screen | O75608 | recombinant LYPLA1, FP-Rh probe fluorescence polarization | AID 2174 | 320,000 compounds, 0.16% hits | inhibition, % at 5.9 µM;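 active = inhibition above the mean of all tested compounds plus 3 SD, set per campaign, cut at about 14% in these data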;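 note: inhibitors block serine hydrolase probe labeling of LYPLA1 so polarization falls; 0% = enzyme with DMSO and 100% = wells lacking LYPLA1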
PME-1 primary – blocks human protein phosphatase methylesterase 1. AID 2130. inhibition, % at 5.9 µM. Q9Y570. recombinant PME-1, FP-Rh probe fluorescence polarization. 320,000 compounds, 0.53% hits;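 active = inhibition above the campaign mean of all compounds plus 3 SD, cut at about 26% in these data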;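 note: competitive labeling of PME-1 active site by serine hydrolase directed probe; 0% = PME-1 with DMSO and 100% = wells lacking PME-1 enzyme; inhibitors block probe labeling so polarization falls and inhibition rises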
LYPLA1 conf – counter-screen for PME1 inhibitors: confirmation of human LYPLA1 inhibitors; 480 compounds, 69% hits; AID 2233; shares compounds with LYPLA1 inh; recombinant LYPLA1, FP-Rh probe fluorescence polarization; inhibition, % at 5.9 µM;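 active = mean inhibition across replicates above the hit cutoff set in the primary screen, cut at about 15% in these data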;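 note: loss of FP-Rh probe labeling of LYPLA1 seen as lower polarization; 0% = LYPLA1 with DMSO and 100% = wells lacking LYPLA1 enzyme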
Starred values were filed as active, the others as inactive; . = no result shown.

SMILES	LYPLA2 inh	PREPL inh	Fam108B counter	LYPLA1 inh	PME-1 primary	LYPLA1 conf
O=C(C1CCN(S(=O)(=O)c2cccc3nsnc23)CC1)N1CC=C(c2ccccc2)CC1	8	35	-2	0	16	.
COc1cccc(-n2c(SCC(=O)N3CCCCC3)nc3c([nH]c4ccccc43)c2=O)c1	-1	-4	1	1	0	.
Cc1ccsc1C1Nc2ccc3ncccc3c2C2=C1C(=O)CCC2 (centres undefined)	1	23	-1	28*	16	31*
CCCc1cc(=O)oc2cc(C)cc(OC(C)C(=O)NCCCn3ccnc3)c12 (centres undefined)	2	-4	3	1	-7	.
COc1ccccc1-c1csc(-n2ncc(C#N)c2N)n1	24	-3	-11	22*	-10	40*
COc1cc(/C=N/N2CCN(Cc3ccc(Cl)cc3)CC2)cc(Br)c1O	22	19	-1	49*	2	54*
CCC(=O)c1ccc(N2CCN(C(=O)c3ccc(F)cc3)CC2)c(F)c1	16	-3	-2	5	4	.
CCC(C)(O)c1[nH]c2ccc(C(=O)OC)cc2c1C (centres undefined)	-1	-3	4	4	1	.
O=C(NC1CC1)c1c[nH]c2ccc(S(=O)(=O)Nc3cccc(C(F)(F)F)c3)cc2c1=O	-8	-3	-2	14*	-1	6
C=CCOc1ccc(Br)cc1CNC(C)(C)C	-2	33	-4	18*	-4	1
CCOC(=O)C1CCCCN1S(=O)(=O)c1ccc2c(c1)CC(C)N2C(=O)C1CCC1 (centres undefined)	12	9	5	15*	3	9
CCOC(=O)C1(O)CSc2nc3sc(C(=O)O)c(C)c3c(=O)n21 (centres undefined)	13	9	-2	14*	4	5
Cc1n[nH]c(C)c1N1C(=O)c2cccc3c(N4CCCCCC4)ccc(c23)C1=O	22	23	8	20*	17	19*
S=c1[nH]nc(-c2cc3c(s2)-c2ccccc2CC3)o1	0	8	10	17*	22	21*
O=C(COC(=O)c1cc(Cl)ccc1O)Nc1cc(C(F)(F)F)ccc1N1CCOCC1	.	0	.	.	.	.
Cc1ccc(-n2c(O)c(C=Nc3ccccc3-c3n[nH]c(=S)[nH]c3=O)c3ccccc3c2=O)c(C)c1	-4	9	8	15*	-9	15*
Cc1nccn1CCCNCc1c(C(=O)N2CCCCCCC2)nc2ccc(Cl)cn12	2	13	1	0	2	.
Cc1nn(-c2ccccc2)c(N2CCCC2)c1/C=N/Nc1ccc(S(N)(=O)=O)cc1[N+](=O)[O-]	10	27	11	20*	16	42*
COc1ccc(CCN2C(=O)CC(Cc3ccccc3)C2=O)cc1OC (centres undefined)	7	-29	2	1	-8	.
COc1cc(CNc2ccc(O)cc2)cc(Br)c1OCc1ccccc1F	18	7	9	18*	42*	-1
CNc1oc(-c2cccc3ccccc23)nc1C#N	7	11	6	17*	6	5
CC(C)COC(=O)N1C[C@H](O)C[C@H]1C(=O)Nc1ccc(Cl)cc1	-1	15	5	-3	-2	.
CCC(C)n1c(NC(=O)c2ccccc2)c(C#N)c2nc3ccccc3nc21 (centres undefined)	-11	1	-8	-5	-5	.
O=C(Oc1ccc2c3c(c(=O)oc2c1)CCC3)c1ccco1	-4	40	1	-6	3	.
Nc1ccc(S(=O)C(F)(F)F)cc1 (centres undefined)	10	7	2	1	-12	.
SMILES	LYPLA2 inh	PREPL inh	Fam108B counter	LYPLA1 inh	PME-1 primary	LYPLA1 conf
Cc1onc(-c2ccccc2Cl)c1C(=O)NCc1ccc2c(c1)cc(C)n2C	22	30	8	16*	23	13
COc1cccc(N=C2CC(C)(C)CC(=O)/C2=C(/O)c2ccccc2)c1	2	5	-11	-5	7	.
CCNC(=S)NNC(=O)Cn1c(=O)c2c(ncn2CCOC)n(Cc2ccccc2)c1=O	-10	-3	-4	41*	-4	1
CCCC(=NCc1ccccc1)C1=C(O)C(C(=O)OC)C(C)(C)CC1=O (centres undefined)	6	24	0	4	-2	.
NC(=O)C1CCN(c2ncnc3c2c(-c2ccccc2)cn3-c2ccccc2)CC1	18	13	-2	17*	5	19*
CCOC(=O)CCCSc1nnc(CCCCCN2C(=O)c3cccc4cccc(c34)C2=O)o1	20	7	-5	45*	-4	52*
CC1CC(C)CN(S(=O)(=O)c2ccc3c(c2)CC(C)N3C(=O)C2CCC2)C1 (centres undefined)	14	1	0	54*	3	54*
CC(C)CNC(=O)c1cccc(NC(=O)c2ccc3c(c2)C(=O)N(C)C3=O)c1	15	-11	0	26*	3	27*
Cc1ccc(C2CC(=O)Oc3cc(O)ccc32)cc1 (centres undefined)	23	15	15	22*	23	18*
CC1Cc2ccccc2N1C(=O)C(C)n1cc(C(F)(F)F)cc(Cl)c1=O (centres undefined)	3	6	.	1	-1	.
CSc1ccc(C(=O)C2CCCN(C(=O)c3ccc4c(c3)OCO4)C2)cc1 (centres undefined)	4	23	-2	0	17	.
COc1ccc(NC(=O)C2CCC(CNc3c(N4CCCCC4)c(=O)c3=O)CC2)cc1OC (centres undefined)	2	1	-3	17*	-1	21*
Cc1ccc(NC(=O)CN2C(=O)c3ccccc3S2(=O)=O)c(C)c1	0	1	-6	-1	2	.
Cc1cnc(C(=O)OC(C(=O)Nc2cc(C(F)(F)F)ccc2Cl)c2ccccc2)cn1 (centres undefined)	-9	-2	2	32*	4	0
CC1CC(C)CN(S(=O)(=O)c2ccc3c(c2)CC(C)N3C(=O)C2CC2)C1 (centres undefined)	1	11	-1	29*	12	31*
CSC(=NC#N)N1CCN(c2ccc([N+](=O)[O-])cc2)CC1	14	9	3	19*	1	24*
CSC(=NC#N)N1CCN(C(c2ccccc2)c2ccccc2)CC1	21	8	0	20*	-3	24*
O=C(Nc1ccnn1C1CCN(CCCc2ccccc2)CC1)c1cccc(F)c1	2	-24	3	3	0	.
C/C(=N\Nc1nc2ccccc2[nH]1)c1ccccn1	5	17	-3	0	5	.
COC(=O)c1ccc(Oc2ccc(S(=O)(=O)N3CCCCC3)cc2N)cc1	17	5	-1	26*	3	47*
O=C1OC(Nc2ncccn2)c2ccccc21 (centres undefined)	4	11	3	1	-1	.

Bioassay records (PubChem BioAssay)
